Laboratory results: PubChem BioAssay AID1851 (National Center for Advancing Translational Sciences (NCATS), 2009)
The campaign covered roughly 16,000 compounds. About 5,700 (36%) were called active. Not shown: some 24% with an inconclusive outcome. This is one part of the list. A number with no mark means an inactive call. Calls come from the whole dose curve; as a rule, active = well fitted curve in the direction sought with a large enough effect; inconclusive = small, poorly fitted or top-dose-only effect, or effect the other way; inactive = no such curve, though single readings can be large or run the other way.

These compounds were tested against Cytochrome P450 1A2 (Homo sapiens) (UniProt P05177) (assay: Cytochrome panel assay with activity outcomes). Details: recombinant CYP, pro-luciferin dealkylation, luminescence, p450-cyp1a2; series mostly up to 57.1 µM.
% is set by controls: 0 for no effect and ±100 for the full control effect.

Cytochrome P450 1A2 (Homo sapiens), sequence (P05177 whole entry, looked up): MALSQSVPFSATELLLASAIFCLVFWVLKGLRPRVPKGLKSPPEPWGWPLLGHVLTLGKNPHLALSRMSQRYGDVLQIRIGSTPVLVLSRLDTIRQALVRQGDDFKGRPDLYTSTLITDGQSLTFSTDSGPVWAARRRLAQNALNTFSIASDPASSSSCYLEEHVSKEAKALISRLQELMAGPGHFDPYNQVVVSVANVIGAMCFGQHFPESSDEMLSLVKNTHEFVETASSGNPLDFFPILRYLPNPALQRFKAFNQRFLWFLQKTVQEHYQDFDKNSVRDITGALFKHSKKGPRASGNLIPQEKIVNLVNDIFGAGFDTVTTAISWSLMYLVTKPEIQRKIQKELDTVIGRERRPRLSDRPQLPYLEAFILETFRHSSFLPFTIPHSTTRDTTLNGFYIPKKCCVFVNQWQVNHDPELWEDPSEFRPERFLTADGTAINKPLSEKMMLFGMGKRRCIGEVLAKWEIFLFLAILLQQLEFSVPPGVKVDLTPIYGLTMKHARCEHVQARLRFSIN

| SMILES | AC50 | activity, negative = inhibition |
| --- | --- | --- |
| COc1cc2nc3c(c([Si](C)(C)C(C)(C)C)c2cc1OC)Cn1c-3cccc1=O | 5.01 µM (active) | – |
| CCOc1cc(CN2CCN(c3ccc(C(C)=O)cc3)CC2)ccc1OC | inactive | – |
| CC(=O)NN1C(=O)c2ccc(Oc3cccc([N+](=O)[O-])c3)cc2C1=O | inactive | – |
| COc1cc(CC(=O)O)c(C(C)=O)cc1OC | inactive | – |
| Cc1ccc(NCC(=O)N/N=C/c2ccc(OC(=O)c3ccco3)cc2)cc1 | 7.08 µM (active) | – |
| CCn1c(-c2ccccc2Cl)nn(CC(=O)Nc2cc(Cl)ccc2Cl)c1=S | 15.8 µM (active) | – |
| Cc1cccc(NC(=O)CC2Nc3cccc4cccc(c34)NC2=O)c1 (stereo not given) | 5.01 µM (active) | – |
| CN(CCO)Cc1ncccc1O | – | -10% [at 2.29 µM] |
| Cc1cccc(OCCn2c(S(=O)(=O)O)nc3ccccc32)c1 | inactive | – |
| N[C@@H](CO)C(=O)NNCc1ccc(O)c(O)c1O | inactive | – |
| CN[C@@H]1[C@H](O[C@H]2[C@@H](O[C@@H]3[C@@H](O)[C@@H](O)[C@@H](N=C(N)N)[C@@H](O)[C@@H]3N=C(N)N)O[C@@H](C)[C@]2(O)CO)O[C@H](CO)[C@@H](O)[C@@H]1O | – | -4.23% [at 25.6 µM] |
| Cc1cc(N2CCN(C)CC2)nc2ccc(NC(=O)CCC(=O)NCc3ccco3)cc12 | 1.26 µM (active) | – |
| CCOc1c2ccc(C(=O)NCCc3cccs3)cc2nn1CC | 8.91 µM (active) | – |
| O=C1C2CCC(C(O)C2)N1Cc1ccccc1 (stereo not given) | inactive | – |
| O=C(O)CC[C@@H](C(=O)O)N1C(=O)c2ccccc2C1=O | inactive | – |
| O=C(CSc1nccn1-c1ccccc1)c1ccc(Cl)cc1 | 0.891 µM (active) | – |
| C=C(C)COc1ccc(-c2n[nH]c(C)c2-c2ccc(OC)cc2)c(O)c1 | 14.1 µM (active) | – |
| CN1CCN(Cc2nc3cccc4c3c([n+]2[O-])-c2ccccc2-4)CC1 | 1.26 µM (active) | – |
| CC(C)CO/N=C1/C[C@@H](O)[C@@H](O)[C@@H]2[C@@H]3C(=O)N(Cc4ccc5c(c4)OCO5)C(=O)[C@H]3CC[C@@H]12 | – | -7.54% [at 11.4 µM] |
| COc1ccc(-c2nc(-c3cccc(C)c3)nc(N3CCN(C)CC3)c2C#N)cc1 | inactive | – |
| c1nc(NCCN2CCOCC2)c2cc(-c3ccoc3)ccc2n1 | 12.6 µM (active) | – |
| CC(=O)Nc1ccc(-c2nnc(SCC(=O)c3ccc4c(c3)Cc3ccccc3-4)n2C)cc1 | 11.2 µM (active) | – |
| CC12CS(=O)(=O)CC1SC(=S)N2c1ccccn1 (stereo not given) | inactive | – |
| CC(=O)Nc1c(I)c(C(=O)N[C@H]2[C@@H](O)[C@H](O)[C@H](CO)O[C@@H]2O)c(I)c(N(C)C(C)=O)c1I | inactive | – |

| SMILES | AC50 | activity, negative = inhibition |
| --- | --- | --- |
| CCCn1nc2cc(C(=O)NC3CCCc4ccccc43)ccc2c1OCC (stereo not given) | inactive | – |
| CC(C)CC(=O)N1CCC(N2CCN(c3ccccc3)CC2)CC1 | inactive | – |
| Cc1ccn2c(NC(=O)c3ccccc3)c(-c3cccs3)nc2c1 | 22.4 µM (active) | – |
| O=C1N=C(N2CCOCC2)S/C1=C\C=C/c1ccccc1 | 14.1 µM (active) | – |
| Cc1ccc(Nc2nc(Cl)nc(N(C)C#N)n2)cc1 | 3.55 µM (active) | – |
| CCSC1=C(C#N)C2(CCCCC2)C(C#N)=C(N)N1 | 12.6 µM (active) | – |
| CCCOc1ccc(C(=O)OCCN(CC)CC)cc1N | 5.01 µM (active) | – |
| COc1ccc(CN[C@H](C)C(=O)O)cc1 | – | -2.04% [at 11.4 µM] |
| CC1(CCC#N)N=C(SCCC#N)N(c2ccccc2)C1=O (stereo not given) | inactive | – |
| CCOc1ccc(N2C(=O)/C(=C/c3cccs3)N(CC(=O)OC)C2=S)cc1 | inactive | – |
| CC(=O)N=c1sc(S(N)(=O)=O)nn1C | inactive | – |
| CNC(=S)NNC(=O)COc1ccccc1C | 15.8 µM (active) | – |
| CCN(CC)C(=O)COc1ccc(S(=O)(=O)N2CCOCC2)cc1 | inactive | – |
| N[C@H](C(=O)N[C@@H]1C(=O)N2C(C(=O)O)=C(Cl)CS[C@@H]12)c1ccccc1 | inactive | – |
| CCOC(=O)N/N=C1/C[C@@H](O)[C@@H](O)[C@@H]2[C@@H]3C(=O)N(Cc4ccccc4)C(=O)[C@H]3CC[C@H]12 | – | -4.78% [at 11.4 µM] |
| CCn1ncc(/C=C/C(=O)NCc2cn(C)nc2C)c1C | inactive | – |
| CCCC[C@@H]1C[C@H]1C(NC(=O)c1ccccc1)c1ccccc1 (stereo not given in full) | 2.51 µM (active) | – |
| O=C(NC(=S)Nc1ccc(Br)cn1)c1cncc(Br)c1 | 0.282 µM (active) | – |
| COc1ccc(-c2cc(C(F)(F)F)nc(N3CCCCC3)n2)cc1OC | 0.631 µM (active) | – |
| COc1ccc2[nH]cc(CCNc3nc(-c4cccnc4)nc4ccccc34)c2c1 | 0.501 µM (active) | – |
| CCN(CC)S(=O)(=O)c1ccc(OC)c(NC(=O)c2cc([N+](=O)[O-])ccc2Cl)c1 | inactive | – |
| Cc1cc(C(C#N)c2cccc(Cl)c2)n2ncnc2n1 (stereo not given) | 5.01 µM (active) | – |
| Cc1ccc(-c2c3c(nc4sc(C(N)=O)c(N)c24)CCC3)cc1 | 3.55 µM (active) | – |
| NC[C@H](O)C1CCCCCCC1 | inactive | – |

| SMILES | AC50 | activity, negative = inhibition |
| --- | --- | --- |
| CCOC(=O)c1[nH]c2ccc(Cl)cc2c1-c1ccccc1 | 0.398 µM (active) | – |
| O=C(NCCc1cccs1)C1CC(c2c(Cl)cccc2Cl)=NO1 (stereo not given) | 0.501 µM (active) | – |
| C=CCSc1ncccc1C(=O)NCc1ccc(C)cc1 | 0.794 µM (active) | – |
| COc1ccccc1CN1CCCC2(CCN(S(C)(=O)=O)CC2)C1 | inactive | – |
| Cc1cc(C)c(-c2cc([C@H](C)O/N=C\[C@@H](C)[C@H](OCc3ccccc3)C(C)C)on2)c(C)c1 | – | 5.92% [at 11.4 µM] |
| CCOC(=O)c1c(-c2cccc(C)c2)csc1NC(=O)c1c(-c2ccccc2)noc1C | inactive | – |
| O=C(COC(=O)c1cnccn1)NCc1ccccc1 | 22.4 µM (active) | – |
| CC(=O)c1ccc(S(=O)(=O)NC(=O)NC2CCCCC2)cc1 | – | -6.56% [at 25.6 µM] |
| CCC(C(=O)N1CCOCC1)n1c(C(=O)OC)cc2occc21 (stereo not given) | inactive | – |
| Cc1cc(NC(=O)c2c([N+](=O)[O-])cnn2C)no1 | inactive | – |
| C=CCNc1sc(C(=O)c2ccc(C)cc2)c(N)c1C#N | 1.78 µM (active) | – |
| C/C(=N/O)c1ccc2cc(Br)c3ccccc3c2c1 | – | -13.6% [at 2.29 µM] |
| COCC(=O)N1CCC2(CCCN(c3ncccn3)C2)CC1 | inactive | – |
| CC[N+](CC)(CC(=O)Nc1c(C)cccc1C)Cc1ccccc1 | inactive | – |
| CC(=O)N1CCC2(CC1)CCN(C(c1ccccc1)c1ccccc1)CC2 | inactive | – |
| COc1ccc(S(=O)(=O)N(CCc2ccccc2)CC(=O)N2CCOCC2)cc1 | inactive | – |
| C[N+]1(C)CCC[C@@H](OC(=O)C(O)(c2ccccc2)c2ccccc2)C1 | inactive | – |
| CCC(C)n1nnc2c(=O)oc3ccccc3c21 (stereo not given) | 0.708 µM (active) | – |
| CCCc1nnc(SCC(=O)N2CCCCC2C)n1CC1CCCO1 (stereo not given) | inactive | – |
| CCOc1ccccc1OCCOc1ccc(F)cc1 | 2.82 µM (active) | – |
| CN(C)c1ccc(-c2cncnc2Nc2ccccc2)cc1 | 0.398 µM (active) | – |
| COc1ccccc1CNc1ncnc2ccc(-c3ccc(N(C)C)cc3)cc12 | 0.794 µM (active) | – |
| COC(=O)N1CCC[C@@]2(CCN(c3ncccn3)C2)C1 | inactive | – |
| CN1CCN(c2nc(-c3ccccc3)cc(C(F)(F)F)n2)CC1 | 1.12 µM (active) | – |

| SMILES | AC50 | activity, negative = inhibition |
| --- | --- | --- |
| COc1cc(Cl)c(C)cc1NC(=O)CNC(=O)Cn1cnc2ccccc2c1=O | inactive | – |
| Cc1noc(C)c1-c1nc(Nc2ccc(F)cc2)c2ccccc2n1 | 0.251 µM (active) | – |
| Cc1cc(NC(=O)CSc2n[nH]c(-c3cccs3)n2)no1 | 2.51 µM (active) | – |
| COCCn1c(=O)c(-c2ccccc2)nc2cncnc21 | 0.794 µM (active) | – |
| O=C(NCc1ccccc1)c1onc(CSc2ccc(F)cc2)c1C(=O)NCCCN1CCOCC1 | inactive | – |
| O=C(c1cccs1)n1nc(-c2ccc(Cl)cc2)nc1NCc1ccco1 | 0.316 µM (active) | – |
| CO[C@H]1COC(=O)[C@@H](C)COC(=O)[C@@H](COCc2ccccc2)NC(=O)C/C=C\[C@H]1C | – | 3.03% [at 11.4 µM] |
| CC(C)n1nnnc1SCC(=O)c1ccc2c(c1)OCCO2 | 5.01 µM (active) | – |
| COc1ccc(C(Cl)=C(c2ccc(OC)cc2)c2ccc(OC)cc2)cc1 | – | -17.5% [at 25.6 µM] |
| CC(C)=CCC/C(C)=C/CO/N=C1/C[C@@H](O)[C@@H](O)[C@@H]2[C@H]3C(=O)N(c4ccc(F)cc4F)C(=O)[C@@H]3CC[C@@H]12 | – | 8.54% [at 11.4 µM] |
| Cc1cc2nc(SCCOC(=O)Nc3ccc(Cl)cc3)nc(C)c2cc1C | 1.41 µM (active) | – |
| CNC(=O)CCc1nc(-c2ccc(C(C)(C)C)cc2)no1 | 6.31 µM (active) | – |
| O=C(c1ccncc1)N1CCC2(CCCN(Cc3ccccc3)C2)CC1 | inactive | – |
| Cc1ncc(CO)c(CO)c1O | inactive | – |
| CC(C)(Oc1ccc(CCNC(=O)c2ccc(Cl)cc2)cc1)C(=O)O | – | -6.81% [at 25.6 µM] |
| Cc1nc(-c2cccnc2)sc1C(=O)Nc1ccc(Cl)cc1 | 2.51 µM (active) | – |
| Cc1cccc(NC(=O)Cn2c(=O)oc3ccccc32)c1 | 15.8 µM (active) | – |
| CSc1nc2n(n1)C(c1cccc(F)c1)C(C(=O)Nc1ccc(C)cc1C)=C(C)N2 (stereo not given) | inactive | – |
| Cc1ccc(NC(=O)CN2C(=O)N/C(=C/c3ccc(C)o3)C2=O)cc1 | inactive | – |
| COc1cccc(Nc2ncc3nc(-c4ccccc4)c(=O)n(C)c3n2)c1 | 3.16 µM (active) | – |
| CN(C)c1ccc(/C=C2/C(=O)Nc3ccccc32)cc1 | 0.1 µM (active) | – |
| C=CC[C@@H]1C=C[C@@H](O/N=C\C[C@@H]2C=C[C@H](OC(C)=O)[C@H](COC(C)=O)O2)[C@@H](CO)O1 | – | -8.91% [at 11.4 µM] |
| O=C(CSc1nc(-c2ccccc2)nc2ccccc12)Nc1nccs1 | 0.158 µM (active) | – |
